In the supplement of paper PMC13380429:
Values without a mark were called inactive.

Test system: Vero E6 infected with SARS-CoV-2
Assay: inhibition of SARS-CoV-2 cytopathic effect; higher = more antiviral protection, active = above 15
Conditions: 48 h

SMILES	inhibition of SARS-CoV-2 cytopathic effect (1 nM)	inhibition of SARS-CoV-2 cytopathic effect (8.33 nM)	inhibition of SARS-CoV-2 cytopathic effect (100 nM)	inhibition of SARS-CoV-2 cytopathic effect (833.33 nM)	inhibition of SARS-CoV-2 cytopathic effect (10000 nM)
CN1C(CSCC(F)(F)F)Nc2cc(Cl)c(S(N)(=O)=O)cc2S1(=O)=O (stereo not given) [polythiazide]	-0.4%	0.91%	3.31%	-0.95%	-1.62%
CON(C)C(=O)[C@H](O)[C@H](Cc1ccccc1)NC(=O)c1cc2cc(Cl)ccc2[nH]1	-0.47%	0.53%	1.7%	1.24%	4.39%
O=C(NCc1ccncc1)C12CC3CC(C1)CC(c1ccc(Cl)cc1)(C3)C2	2.05%	-4%	-2.61%	-2.22%	-5.2%
COc1ccc(CCNCC(O)COc2cccc(C)c2)cc1OC (stereo not given) [bevantolol]	-3.29%	-3.57%	-4.47%	-3.25%	-5.37%
CN(C)CCCN1c2ccccc2CCc2ccccc21 [imipramine]	-4.38%	1.76%	-1.33%	-2.74%	-4.2%
O=[N+]([O-])c1ccc2nc(COCc3nc4ccc([N+](=O)[O-])cc4[nH]3)[nH]c2c1	-1.36%	-1.65%	-4.45%	0.4%	-0.17%
O=C(NC1CCN(CCCCC2(C(=O)NCC(F)(F)F)c3ccccc3-c3ccccc32)CC1)c1ccccc1-c1ccc(C(F)(F)F)cc1 [lomitapide]	0.13%	-1.36%	0.35%	-1.45%	20.9% (active)
O=C(O)CCCNC(=O)c1cccnc1 [pikamilone]	0.18%	-2.74%	-0.01%	0.63%	-1.86%
Cc1ccc(-c2ccc(C)cn2)nc1 [abametapir]	-4.6%	1.76%	-1.42%	-3.2%	-1.76%
O[C@@H]1[C@H](O)[C@@H](CCl)O[C@H]1n1cnc2c(NC3CC4CCC3C4)ncnc21 (mixture of isomers) [5'-chloro-5'-deoxy-ENBA-(+/-)]	-4.47%	-2.02%	0.3%	3.77%	-3.73%
Cn1cc(C2=C(c3ccc(Cl)cc3Cl)C(=O)NC2=O)c2ccccc21	2.26%	6.22%	4.19%	1.47%	20.8% (active)
Cc1ccc2c(c1)C1(CCN(CCc3nc(-c4ccccc4)oc3C)CC1)OC(=O)N2	1.69%	4.93%	0.82%	-0.79%	-7.82%
CC(C)(Cc1ccc2ccccc2c1)NC[C@@H](O)COc1cccc(Cl)c1C#N	-1.61%	0.41%	0.1%	2.49%	62.5% (active)
COc1cnc(NS(=O)(=O)c2ccc(N)cc2)nc1 [sulfameter]	-0.38%	1.1%	0.11%	0.46%	2.89%
Cn1cc(-c2ccc3c(c2)CCN3C(=O)Cc2cccc(C(F)(F)F)c2)c2c(N)ncnc21	0.06%	0.68%	1.48%	32.5% (active)	27.7% (active)
N#Cc1c(N(CC(=O)O)CC(=O)O)sc(C(=O)O)c1CC(=O)O [Strontium Ranelate]	1.28%	2.01%	0.58%	5.99%	1.75%
O=Nc1ccc(O)c2ncccc12	3.04%	-4.1%	1.42%	13.5%	19.6% (active)
O=C1Nc2ccc(Cl)c3c2C1(CCCCN1CC=C(c2ccc(Cl)cc2)CC1)CCC3 (stereo not given)	0.36%	-1.45%	-2.5%	-2.84%	-3.25%
CC(=O)N(CC(O)CO)c1c(I)c(C(=O)NCCO)c(I)c(C(=O)NCC(O)CO)c1I (stereo not given) [ioxilan]	1.8%	0.19%	-2.31%	-1.98%	-0.58%
CNCc1ccc(-c2[nH]c3cc(F)cc4c3c2CCNC4=O)cc1 [rucaparib]	1.82%	5.76%	7.61%	5.18%	0.16%
C[C@@H]1NC(C)(C)CO[C@@]1(O)c1cccc(Cl)c1 [radafaxine]	-2.6%	3.35%	6.44%	7.12%	-0.21%

SMILES	inhibition of SARS-CoV-2 cytopathic effect (1 nM)	inhibition of SARS-CoV-2 cytopathic effect (8.33 nM)	inhibition of SARS-CoV-2 cytopathic effect (100 nM)	inhibition of SARS-CoV-2 cytopathic effect (833.33 nM)	inhibition of SARS-CoV-2 cytopathic effect (10000 nM)
CCCCCCCCCCCCCC(=O)[O-].CCCCCCCCCCCCCC(=O)[O-].N[C@@H]1CCCC[C@H]1N.[Pt+2] [miriplatin]	-0.38%	-0.15%	0.5%	-1%	-1.94%
CCCCc1nc(C)c(CC(=S)N(C)C)c(=O)n1Cc1ccc(-c2ccccc2-c2nnn[nH]2)cc1 [fimasartan]	0.68%	-0.83%	-1.61%	1.46%	-0.45%
COc1ccc(-n2nc(CCC(=O)N(C)O)cc2-c2ccc(Cl)cc2)cc1 [tepoxalin]	0.7%	-1.58%	0.1%	1.81%	-0.4%
CC(C)Oc1cccc(-n2c(CCc3c[nH]c4ccc(Br)cc34)nc3ccccc3c2=O)c1	-1.06%	2.18%	2.14%	0.14%	0.06%
N[C@H](C(=O)O)[C@H](O)c1ccc(O)c(O)c1 [droxidopa]	1.22%	3.16%	5.47%	1.07%	-5.92%
C=C1C(=O)O[C@@H]2C[C@@]3(C)CCC[C@H](C)C3=C[C@H]12 [alantolactone]	-2.07%	-0.06%	-2.01%	1.03%	12.6%
COc1ccc(-c2sc(NC(=O)C(C)(C)C)nc2C)cc1S(=O)(=O)Nc1ccc(O)cc1 [PI4KIII-beta-inhibitor-1]	-2.8%	-1.82%	0.52%	0.18%	5.19%
COC(F)(F)C(Cl)Cl [methoxyflurane]	0.46%	5.27%	4.68%	0.29%	-1.64%
C[C@]12CCC(=O)C=C1CC[C@@H]1[C@@H]2CC[C@@]2(C)[C@H]1CC[C@]2(C)O [17-alpha-Methyltestosterone]	0.59%	1.3%	-0.05%	1.19%	1.92%
Cc1ccc2c(=O)c3ccccc3n(CCCN)c2c1C	3.67%	4.23%	-0.41%	1.46%	-13.1%
CCOc1ccc(Cc2nccc3cc(OCC)c(OCC)cc23)cc1OCC [ethaverine]	-8.51%	-11.9%	-9.06%	-7.91%	-8.28%
CC(=O)NCC(=O)N1[C@@H]2CC[C@H]1c1ccc(Nc3ncc(C(F)(F)F)c(NC4CCC4)n3)cc12	-2.51%	-1.15%	-2.99%	-4.63%	-15.4%
Cc1ccccc1C(OCCN(C)C)c1ccccc1 (stereo not given) [orphenadrine]	0.59%	0.5%	-0.66%	1.65%	-0.73%
NC(=O)N/N=C/c1ccc(Oc2ccc(F)cc2)cc1	-1.46%	-1.91%	-0.81%	1.11%	3.26%
O=C(C[C@H]1CC(c2ccc(F)cc2F)=NO1)N1CCOCC1 (racemic)	-1.54%	0.9%	2.24%	0.99%	1.2%
COc1cc2ncnc(Nc3cccc(Cl)c3F)c2cc1OC(=O)N1CCN(C)C[C@H]1C	1.89%	2.48%	-1.03%	-2.96%	-9.49%
O=C(Nc1ccc(S(=O)(=O)Nc2ccccc2Cl)c(Cl)c1)c1ccccn1	0.59%	0.83%	-1.92%	2.48%	0.25%
C=CCc1ccc(O)c(-c2ccc(O)c(CC=C)c2)c1 [honokiol]	0.73%	-0.89%	-1.94%	-0.06%	-0.26%
CCN(CC)CCNC(=O)c1ccc(N)cc1 [procainamide]	-2.56%	0.24%	-0.04%	-1.26%	0.87%
Cc1ccc(=O)n(-c2ccccc2)c1 [pirfenidone]	3.93%	6.69%	3.96%	3.47%	5.58%
